FBPA Giardia inh – qHTS Assay for Inhibitors of Fructose-1,6-bisphosphate Aldolase from Giardia Lamblia; A8B2U2; AID 2451, 2010; 290,000 tested, 0.71% active; purified Giardia FBPA; Potency, µM (titrated, usually from 59.6 µM), without a hit: at the highest dose activity, negative = inhibition, most hits filed as inhibitors; further: potency means the concentration at half of the fitted maximal effect; nearly all actives have a fitted effect of over 55% in size
Target sequence (A8B2U2 whole entry, looked up): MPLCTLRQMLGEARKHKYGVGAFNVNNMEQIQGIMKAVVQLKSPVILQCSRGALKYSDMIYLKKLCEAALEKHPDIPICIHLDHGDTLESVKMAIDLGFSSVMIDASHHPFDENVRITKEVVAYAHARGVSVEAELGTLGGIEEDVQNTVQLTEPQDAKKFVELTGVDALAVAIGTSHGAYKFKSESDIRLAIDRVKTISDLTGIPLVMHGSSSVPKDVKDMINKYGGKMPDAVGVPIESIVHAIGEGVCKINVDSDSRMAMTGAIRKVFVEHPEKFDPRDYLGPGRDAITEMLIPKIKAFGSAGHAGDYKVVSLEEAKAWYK
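Giardia FBPA (40 nM reagent) was preincubated 10 min at RT with compound (up to 57.5 uM final), then substrate plus GAPDH/TPI/NAD/arsenate coupling system with diaphorase/resazurin was added; resorufin fluorescence (525/598 nm) was read after 20 min.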
FMDV antiviral – High Throughput Screening for Foot and Mouth Disease Virus Antivirals. FMDV antiviral cell-based qHTS. AID 1159524, 2015. Potency, µM (titrated, usually from 57.9 µM), for inactives: at the highest dose activity change, negative = inhibition, most hits filed as inhibitors. 410,000 tested, 1.2% active; calls by dose curve; tested in HEK293T cells; further: read-out not given here; potency means the concentration at half of the fitted maximal effect; nearly all actives have a fitted effect of over 45% in size
HCMV antiviral – qHTS Assay for inhibitors of the human cytomegalovirus (HCMV); HFF cells, HCMV-luciferase reporter, 72 h; active compounds read low; activity change, negative = inhibition, % at 57.5 µM; 410,000 tested, 4.5% active; AID 1259415, 2018; in the data active means activity change below about -60%; inconclusive means no clear call, values can overlap the other calls; inactive means above about -39%
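Two compound doses tested in HFFs infected with HCMV-luciferase, MOI 1 PFU/cell, 72 h at 37C. Lysate luminescence read with OneGlo; data normalized against buffer-only and 10uM Salinomycin inhibitor controls.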
Lassa entry inh – qHTS for Inhibitors of binding or entry into cells for Lassa Virus. Lassa virus pseudotype entry inhibition, cell reporter. Potency, µM (series often up to 37.9 µM), for the others: at the highest dose activity change, negative = inhibition, most hits filed as inhibitors. AID 540256, 2011. 300,000 tested, 1.2% active; calls by dose curve; tested in HEK293 cells; further: potency means the concentration at half of the fitted maximal effect; nearly all actives have a fitted effect of over 50% in size
HCV inhibitor – qHTS Assay for Inhibitors of Hepatitis C Virus (HCV). Huh7.5.1 HCVcc-Cre infection, luciferase reporter, 44 h. Potency, µM (titrated, usually from 41.8 µM), without a hit: at the highest dose activity change, negative = inhibition, most hits filed as inhibitors. 340,000 tested, 3.4% active; further: potency means the concentration at half of the fitted maximal effect
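1,000 cells/well; 4 h culture; + compound; + HCVcc-Cre (~0.5 moi); 44 h; luciferase substrate, RT 15 min; read 15 sec.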
MARV entry inh – qHTS for inhibitors of binding or entry into cells for Marburg Virus. 300,000 tested, 1.8% active. AID 540276, 2011. Marburg virus pseudotyped entry inhibition, cell reporter. Potency, µM (highest dose often 37.8 µM), inactives show at the top dose activity change, negative = inhibition, hits mostly inhibitors; calls by dose curve; tested in HEK293 cells; further: potency means the concentration at half of the fitted maximal effect
* marks the source's active call; other numbers are inactive results; [ ] = dose if it differs, or a comment. Rows were chosen to be rich in hits. Some 8.3% of all compounds tested hit in one or more screens of this group. Unless noted, the call rests on the fitted dose curve; in most records, active means well fitted curve in the direction sought with a large enough effect; inconclusive means small, poorly fitted or top-dose-only effect, or another doubt; inactive means no such curve, though single readings can be large; an effect the other way counts as inactive or inconclusive. On the % scale 0 is the no-effect control and ±100 the full control effect.

What do the screens show for `Cc1cccc(OCCCN2CCCCCC2)c1`?
FBPA Giardia inh: -23%; HCMV antiviral: 28; Lassa entry inh: inconclusive; HCV inhibitor: 32µM*; MARV entry inh: inconclusive

What do the screens show for `COc1ccc(-c2noc(C3CCCN(C(=O)c4ccccc4OC)C3)n2)cc1` (centres undefined)?
FBPA Giardia inh: 1%; FMDV antiviral: -29%; HCMV antiviral: -84*; Lassa entry inh: -24%[46.1 µM]; HCV inhibitor: inconclusive; MARV entry inh: inconclusive

What do the screens show for `Cc1ccc(NC(=O)CNC(=O)c2ccc(OC(F)F)cc2)cc1S(=O)(=O)N1CCCCCC1`?
FMDV antiviral: -20%; HCMV antiviral: -24; HCV inhibitor: 16µM*

Results for Cc1cc(N2CCOCC2)n2ncc(-c3ccccc3)c2n1 ?
FBPA Giardia inh: 0%; FMDV antiviral: -64%; HCMV antiviral: -28; Lassa entry inh: 2.6µM*; HCV inhibitor: inconclusive; MARV entry inh: inconclusive

Results for CCCN(CCO)CCCc1ccccc1 ?
FBPA Giardia inh: inconclusive; FMDV antiviral: -14%; HCMV antiviral: 54; Lassa entry inh: 2%; HCV inhibitor: 6%; MARV entry inh: 9%

Results for CC1=C(c2ccc(C)c(C)c2)S(=O)(=O)N=C1N1CCC(C(=O)NCc2ccc(C)o2)CC1 ?
FMDV antiviral: -5%; HCMV antiviral: 0; Lassa entry inh: 19%[46.1 µM]

What do the screens show for `Cc1ccccc1S(=O)Cc1ccc(C(=O)NC2CCCCCC2)o1` (centres undefined)?
FMDV antiviral: -14%; HCMV antiviral: 12; Lassa entry inh: -29%[46.1 µM]; MARV entry inh: 1%[46.1 µM]

What do the screens show for `O=C(c1ccc2c(c1)N(Cc1ccc(F)cc1)C(=O)c1ccccc1S2(=O)=O)N1CCCCC1`?
FMDV antiviral: 1%; HCMV antiviral: 43; Lassa entry inh: -6%[46.1 µM]; MARV entry inh: -4%[46.1 µM]

Results for Cc1ccc(NCC(=O)Nc2cccc(F)c2)cc1S(=O)(=O)N1CCCCCC1 ?
FMDV antiviral: inconclusive; HCMV antiviral: -98*; Lassa entry inh: inconclusive; HCV inhibitor: inconclusive; MARV entry inh: inconclusive

How did CC(=O)N1c2c(cc(Br)cc2S(=O)(=O)N2CCN(c3ccccc3F)CC2)CC1C (centres undefined) do in these assays?
FBPA Giardia inh: -5%; FMDV antiviral: inconclusive; HCMV antiviral: -67*; HCV inhibitor: inconclusive; MARV entry inh: inconclusive

What do the screens show for `Cc1ccc(NC(=O)c2ccc3c(c2)CCN3S(C)(=O)=O)cc1C`?
FBPA Giardia inh: 3%; FMDV antiviral: 19%; HCMV antiviral: 72; Lassa entry inh: inconclusive; HCV inhibitor: 11µM*; MARV entry inh: inconclusive

How did CCCCCn1c(Sc2ncccn2)nc2c1c(=O)[nH]c(=O)n2C do in these assays?
FBPA Giardia inh: -6%; FMDV antiviral: -16%; HCMV antiviral: 30; Lassa entry inh: -15%; HCV inhibitor: 12%; MARV entry inh: 10%

Results for Cc1ccc(CNC(=O)CCc2c(C)nc3c4c(C)cc(C)nc4nn3c2C)cc1 ?
FMDV antiviral: -15%; HCMV antiviral: 2; Lassa entry inh: 14%[46.1 µM]; MARV entry inh: 6%[46.1 µM]

Results for NC(N)=N/N=C/c1cc([N+](=O)[O-])ccc1O ?
FBPA Giardia inh: 0%; FMDV antiviral: -8%; HCMV antiviral: -38; Lassa entry inh: 21%; HCV inhibitor: 12%; MARV entry inh: inconclusive

What do the screens show for `COCCCNC(=O)C1CCN(C(=O)c2cc3sccc3n2Cc2ccc(F)cc2)CC1`?
FBPA Giardia inh: -1%; Lassa entry inh: -9%; HCV inhibitor: inconclusive; MARV entry inh: -18%

What do the screens show for `CCn1c2c(c(=N)c3c1CCC3)CCC2`?
FBPA Giardia inh: 6%; FMDV antiviral: -19%; HCMV antiviral: -84*; Lassa entry inh: 2%; HCV inhibitor: 2%; MARV entry inh: inconclusive

Results for O=C1C(=O)N(Cc2cccnc2)[C@@H](c2ccccn2)/C1=C(\O)c1ccccc1 ?
MARV entry inh: 13%

Compound activity deposited in PubChem by National Center for Advancing Translational Sciences (NCATS).
